# Reference: PubChem BioAssay (Tox21)
# A number with no mark means an inactive call. Records with an inconclusive call do not appear. Entries that show only a call come without a potency. Active and inactive are the calls of the source. Unless noted, calls follow the shape of the dose curve; as a rule, active = well fitted curve in the direction sought with a large enough effect in the repeat runs; inconclusive = weak or mixed curves; inactive = no such curve, though single readings can be large; an effect the other way counts as inactive or inconclusive.
# Assays:
# [1] = qHTS assay to identify small molecule antagonists of the TGF-beta/Smad signaling pathway - cell viability counter screen (AID 1346824); also: nearly all actives have a fitted effect of over 50% in size
# Method in brief: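 SBE-bla HEK 293T cells, incubated overnight, then compound plus 0.25 ng/mL TGF-beta1 (stock added) for 5 hr at 37 C. Viability was read in the same wells by CellTiter-Glo luminescence after 30 min at room temperature.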
# [2] = qHTS assay to identify small molecule agonists of the TGF-beta/Smad signaling pathway - cell viability counter screen (AID 1346829); also: top concentration of the series differs between compounds; nearly all actives have a fitted effect of over 45% in size
# Method in brief: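 CellTiter-Glo luminescence readout; SBE-bla HEK 293T cells, overnight plating, compound 5 hr at 37 C/5% CO2, then bla substrate 2 hr RT, then CellTiter-Glo 30 min RT.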
# [3] = qHTS assay to identify small molecule agonists of the TGF-beta/Smad signaling pathway (AID 1346859; active = well fitted activation curve with a large enough effect in the signal ratio in the repeat runs, not every such curve was filed as active; the % refers to the signal ratio; also: series mostly up to about 77 µM)
# Method in brief: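 Reporter line: HEK 293T with stably integrated SBE-controlled beta-lactamase. Compound exposure lasts 5 hr at 37 C and 5% CO2; substrate loading follows for 2 hr at room temperature, with emission read at 460 and 530 nm.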
# [4] = target: Thyrotropin-releasing hormone receptor (Homo sapiens) (UniProt P34981); experiment: qHTS assay to identify small molecule antagonists of the thyrotropin-releasing hormone receptor (TRHR) signaling pathway (AID 1346877; active = well fitted inhibition curve with a large enough effect in the repeat runs, not every such curve was filed as active; also: series mostly up to about 51 µM)
# Sequence of Thyrotropin-releasing hormone receptor (Homo sapiens) (P34981 whole entry, looked up): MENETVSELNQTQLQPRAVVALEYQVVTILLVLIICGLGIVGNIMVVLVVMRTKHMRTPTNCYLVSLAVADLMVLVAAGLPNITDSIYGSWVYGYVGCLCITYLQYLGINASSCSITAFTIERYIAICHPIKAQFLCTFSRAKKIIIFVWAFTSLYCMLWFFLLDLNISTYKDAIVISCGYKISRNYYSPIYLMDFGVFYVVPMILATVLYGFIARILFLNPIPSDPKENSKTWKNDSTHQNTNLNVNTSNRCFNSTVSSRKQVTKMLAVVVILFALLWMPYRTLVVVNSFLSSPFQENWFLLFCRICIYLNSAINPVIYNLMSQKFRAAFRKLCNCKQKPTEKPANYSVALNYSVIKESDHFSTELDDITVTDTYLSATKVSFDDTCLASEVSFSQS
# Method in brief: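 TRHR-expressing HEK293 cells were seeded, cultured 18 h at 37 °C, then loaded with calcium dye for 2 h. Compounds were pre-incubated 5 min at room temperature before 1 nM TRH (final) was added, and kinetic fluorescence was recorded for 3 min.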
# [5] = target: Thyrotropin-releasing hormone receptor (Homo sapiens) (UniProt P34981); experiment: qHTS assay to identify small molecule agonists of the thyrotropin-releasing hormone receptor (TRHR) signaling pathway (AID 1346891; calls by dose curve; also: series mostly up to about 58 µM)
# Method in brief: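 Cells: TRHR-Hek293, seeded and incubated 18 h. Dye loading: 2 h at 37 °C. Compound added from DMSO stock by pin tool. Read-out: kinetic calcium fluorescence over 3 min.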
# [6] = Human pregnane X receptor (PXR) small molecule agonists, qHTS cell viability counter screen (AID 1346977); also: nearly all actives have a fitted effect of over 50% in size
# Method in brief: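 Cytotoxicity counter screen run in the same wells as the PXR luciferase assay, using PXR-Luc HepG2 cells in charcoal-stripped serum medium. Viability: CellTiter-Fluor fluorescence after 24hr compound treatment.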
# [7] = Caspase-3/7 induction in CHO-K1 cells by small molecules, qHTS cell viability counter screen (AID 1346979); also: nearly all actives have a fitted effect of over 35% in size
# Method in brief: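 Cytotoxicity counter screen run in parallel with the caspase-3/7 assay: CHO-K1 cells, 16hr compound treatment at 37C, then CellTiter-Fluor for 1hr before fluorescence reading.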
# [8] = Caspase-3/7 induction in CHO-K1 cells by small molecules, qHTS assay (AID 1346980); also: nearly all actives have a fitted effect of over 15% in size
# Method in brief: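 Wild-type CHO-K1 cells exposed to compounds for 17hr at 37 C, 5% CO2. Caspase-3/7 activity then measured by Caspase-Glo 3/7 luminescence after 30min at room temperature.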
# [9] = Caspase-3/7 induction in HepG2 cells by small molecules, qHTS cell viability counter screen (AID 1346981); also: series mostly up to about 92 µM; nearly all actives have a fitted effect of over 30% in size
# Method in brief: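 Wild-type HepG2 cells (2,000/well) were allowed to settle for 5 hr at 37 C, 5% CO2, then dosed with compounds in DMSO by pin transfer. After 16 hr at 37 C, CellTiter-Fluor was added and fluorescence read 1 hr later.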
# [10] = target: Nuclear receptor subfamily 1 group I member 2 (Homo sapiens) (UniProt O75469); experiment: Human pregnane X receptor (PXR) small molecule agonists, qHTS assay (AID 1346982); also: nearly all actives have a fitted effect of over 35% in size; also: potency is read from the fitted curve at half-maximal effect
# Sequence of Nuclear receptor subfamily 1 group I member 2 (Homo sapiens) (O75469 whole entry, looked up): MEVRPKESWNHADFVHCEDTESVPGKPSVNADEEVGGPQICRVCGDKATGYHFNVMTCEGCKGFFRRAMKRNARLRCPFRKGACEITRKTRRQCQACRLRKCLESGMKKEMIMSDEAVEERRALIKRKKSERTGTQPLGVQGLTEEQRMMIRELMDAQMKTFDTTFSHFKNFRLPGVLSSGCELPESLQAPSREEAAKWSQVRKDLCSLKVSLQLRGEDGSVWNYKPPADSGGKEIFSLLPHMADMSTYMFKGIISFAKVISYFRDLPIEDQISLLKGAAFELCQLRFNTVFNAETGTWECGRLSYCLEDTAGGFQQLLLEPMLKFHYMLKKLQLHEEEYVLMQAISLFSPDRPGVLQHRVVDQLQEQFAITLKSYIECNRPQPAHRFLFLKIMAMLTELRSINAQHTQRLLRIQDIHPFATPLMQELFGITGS
# Method in brief: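 PXR-Luc HepG2 cells (CYP3A4 promoter-driven luciferase) were seeded in medium with 5% charcoal-stripped FBS, left 5 hr at 37 C, then exposed to compounds in DMSO for 24 hr. Luminescence was read after ONE-Glo addition.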
# [11] = target: Cytochrome P450 2D6 (Homo sapiens) (UniProt P10635); experiment: Cytochrome P450 Family 2 Subfamily D Member 6 (CYP2D6) small molecule antagonists: luciferase reporter qHTS assay (AID 1671196); also: nearly all actives have a fitted effect of over 50% in size; also: potency is read from the fitted curve at half-maximal effect
# Sequence of Cytochrome P450 2D6 (Homo sapiens) (P10635 whole entry, looked up): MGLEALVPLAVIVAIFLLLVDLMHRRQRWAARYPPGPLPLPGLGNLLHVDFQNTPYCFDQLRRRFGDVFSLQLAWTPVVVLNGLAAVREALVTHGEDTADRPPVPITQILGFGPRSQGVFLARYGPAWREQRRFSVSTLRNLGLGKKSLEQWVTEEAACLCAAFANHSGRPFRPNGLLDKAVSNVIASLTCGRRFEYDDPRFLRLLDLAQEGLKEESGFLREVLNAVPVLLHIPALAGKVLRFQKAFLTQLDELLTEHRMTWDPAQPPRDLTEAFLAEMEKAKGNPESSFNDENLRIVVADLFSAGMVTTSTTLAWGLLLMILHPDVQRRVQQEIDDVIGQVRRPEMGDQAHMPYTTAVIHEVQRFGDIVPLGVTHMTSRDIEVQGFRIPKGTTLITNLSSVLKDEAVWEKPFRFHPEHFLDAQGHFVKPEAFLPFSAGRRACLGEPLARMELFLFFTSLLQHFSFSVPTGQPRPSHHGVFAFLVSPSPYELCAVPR
# Method in brief: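 CYP2D6 enzyme–substrate mix was held with compound for 10 min at room temperature, then NADPH regeneration solution was added and the reaction ran 1 h at room temperature. Luciferin product was detected by luminescence after 20 min with detection reagent.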
# [12] = target: Cytochrome P450 2C19 (Homo sapiens) (UniProt P33261); experiment: Cytochrome P450 Family 2 Subfamily C Member 19 (CYP2C19) small molecule antagonists: luciferase reporter qHTS assay (AID 1671197); also: nearly all actives have a fitted effect of over 65% in size; also: potency is read from the fitted curve at half-maximal effect
# Sequence of Cytochrome P450 2C19 (Homo sapiens) (P33261 whole entry, looked up): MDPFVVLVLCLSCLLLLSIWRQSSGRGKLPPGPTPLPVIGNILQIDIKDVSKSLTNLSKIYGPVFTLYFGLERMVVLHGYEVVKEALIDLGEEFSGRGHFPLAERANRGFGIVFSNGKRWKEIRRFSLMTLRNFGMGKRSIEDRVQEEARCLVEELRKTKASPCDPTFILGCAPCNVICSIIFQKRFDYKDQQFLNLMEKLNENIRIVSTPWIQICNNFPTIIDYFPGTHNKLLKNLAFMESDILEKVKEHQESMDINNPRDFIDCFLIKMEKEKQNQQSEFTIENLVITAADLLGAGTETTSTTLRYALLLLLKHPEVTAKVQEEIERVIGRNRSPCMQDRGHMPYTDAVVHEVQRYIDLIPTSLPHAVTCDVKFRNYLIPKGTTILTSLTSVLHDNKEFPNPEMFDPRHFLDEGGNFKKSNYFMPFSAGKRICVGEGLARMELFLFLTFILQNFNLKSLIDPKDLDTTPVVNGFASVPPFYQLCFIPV
# Method in brief: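 Enzyme-substrate mix with proluciferin substrate (P450-Glo CYP2C19 system) preincubated with compounds 10 min at room temperature; NADPH regeneration solution added, 37C for 1 h; detection reagent stops reaction, luminescence read after 20 min. Ketoconazole positive control.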
# [13] = target: Cytochrome P450 2C9 (Homo sapiens) (UniProt P11712); experiment: Cytochrome P450 Family 2 Subfamily C Member 9 (CYP2C9) small molecule antagonists: luciferase reporter qHTS assay (AID 1671198); also: nearly all actives have a fitted effect of over 50% in size; also: potency is read from the fitted curve at half-maximal effect
# Sequence of Cytochrome P450 2C9 (Homo sapiens) (P11712 whole entry, looked up): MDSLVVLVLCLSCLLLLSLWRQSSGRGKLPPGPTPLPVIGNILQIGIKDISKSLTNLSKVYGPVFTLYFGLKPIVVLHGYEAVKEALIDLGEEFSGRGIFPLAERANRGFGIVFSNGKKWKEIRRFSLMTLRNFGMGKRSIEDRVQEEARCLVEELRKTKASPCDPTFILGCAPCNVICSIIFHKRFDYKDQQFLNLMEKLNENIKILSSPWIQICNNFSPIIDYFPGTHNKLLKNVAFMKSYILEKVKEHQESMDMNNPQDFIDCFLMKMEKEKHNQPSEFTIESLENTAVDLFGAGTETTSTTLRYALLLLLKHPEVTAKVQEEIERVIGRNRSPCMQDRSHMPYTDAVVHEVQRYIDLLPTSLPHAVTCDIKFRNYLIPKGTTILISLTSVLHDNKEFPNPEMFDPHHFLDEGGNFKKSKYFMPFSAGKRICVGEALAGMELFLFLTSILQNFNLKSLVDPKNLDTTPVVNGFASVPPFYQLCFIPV
# Method in brief: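 P450-Glo proluciferin substrate with CYP2C9 enzyme; 10 min RT preincubation, then NADPH regeneration 1 h at 37C; luciferin detection reagent 20 min RT, luminescence in relative luminescence units.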
# [14] = target: Cytochrome P450 1A2 (Homo sapiens) (UniProt P05177); experiment: Cytochrome P450 Family 1 Subfamily A Member 2 (CYP1A2) small molecule antagonists: luciferase reporter qHTS assay (AID 1671199); also: nearly all actives have a fitted effect of over 50% in size; also: potency is read from the fitted curve at half-maximal effect
# Sequence of Cytochrome P450 1A2 (Homo sapiens) (P05177 whole entry, looked up): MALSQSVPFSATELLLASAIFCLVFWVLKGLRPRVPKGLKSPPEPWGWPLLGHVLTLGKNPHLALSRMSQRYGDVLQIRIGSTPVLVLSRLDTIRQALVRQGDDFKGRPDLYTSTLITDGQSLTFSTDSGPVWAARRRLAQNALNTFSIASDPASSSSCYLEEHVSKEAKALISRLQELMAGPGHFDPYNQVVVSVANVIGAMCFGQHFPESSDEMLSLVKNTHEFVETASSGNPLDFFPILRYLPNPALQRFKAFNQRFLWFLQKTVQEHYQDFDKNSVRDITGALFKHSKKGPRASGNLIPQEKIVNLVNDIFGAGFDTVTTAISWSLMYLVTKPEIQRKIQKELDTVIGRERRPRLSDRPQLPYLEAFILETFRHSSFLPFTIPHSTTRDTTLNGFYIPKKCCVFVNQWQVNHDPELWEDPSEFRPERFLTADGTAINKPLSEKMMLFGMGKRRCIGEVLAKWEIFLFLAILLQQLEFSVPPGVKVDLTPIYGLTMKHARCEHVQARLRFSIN
# Method in brief: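 Human CYP1A2 activity measured with a P450-Glo proluciferin substrate; compounds in DMSO preincubated 10 min at room temperature with enzyme-substrate mix, then NADPH regeneration system added for 1 h. Luciferin detection reagent, 20 min, luminescence read.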
# [15] = target: Voltage-gated inwardly rectifying potassium channel KCNH2 (Homo sapiens) (UniProt Q12809); experiment: Human Ether-a-go-go-Related Gene (hERG) channel small molecule antagonists: fluorescence cell-based qHTS assay (AID 1671200)
# Sequence of Voltage-gated inwardly rectifying potassium channel KCNH2 (Homo sapiens) (Q12809 whole entry, looked up): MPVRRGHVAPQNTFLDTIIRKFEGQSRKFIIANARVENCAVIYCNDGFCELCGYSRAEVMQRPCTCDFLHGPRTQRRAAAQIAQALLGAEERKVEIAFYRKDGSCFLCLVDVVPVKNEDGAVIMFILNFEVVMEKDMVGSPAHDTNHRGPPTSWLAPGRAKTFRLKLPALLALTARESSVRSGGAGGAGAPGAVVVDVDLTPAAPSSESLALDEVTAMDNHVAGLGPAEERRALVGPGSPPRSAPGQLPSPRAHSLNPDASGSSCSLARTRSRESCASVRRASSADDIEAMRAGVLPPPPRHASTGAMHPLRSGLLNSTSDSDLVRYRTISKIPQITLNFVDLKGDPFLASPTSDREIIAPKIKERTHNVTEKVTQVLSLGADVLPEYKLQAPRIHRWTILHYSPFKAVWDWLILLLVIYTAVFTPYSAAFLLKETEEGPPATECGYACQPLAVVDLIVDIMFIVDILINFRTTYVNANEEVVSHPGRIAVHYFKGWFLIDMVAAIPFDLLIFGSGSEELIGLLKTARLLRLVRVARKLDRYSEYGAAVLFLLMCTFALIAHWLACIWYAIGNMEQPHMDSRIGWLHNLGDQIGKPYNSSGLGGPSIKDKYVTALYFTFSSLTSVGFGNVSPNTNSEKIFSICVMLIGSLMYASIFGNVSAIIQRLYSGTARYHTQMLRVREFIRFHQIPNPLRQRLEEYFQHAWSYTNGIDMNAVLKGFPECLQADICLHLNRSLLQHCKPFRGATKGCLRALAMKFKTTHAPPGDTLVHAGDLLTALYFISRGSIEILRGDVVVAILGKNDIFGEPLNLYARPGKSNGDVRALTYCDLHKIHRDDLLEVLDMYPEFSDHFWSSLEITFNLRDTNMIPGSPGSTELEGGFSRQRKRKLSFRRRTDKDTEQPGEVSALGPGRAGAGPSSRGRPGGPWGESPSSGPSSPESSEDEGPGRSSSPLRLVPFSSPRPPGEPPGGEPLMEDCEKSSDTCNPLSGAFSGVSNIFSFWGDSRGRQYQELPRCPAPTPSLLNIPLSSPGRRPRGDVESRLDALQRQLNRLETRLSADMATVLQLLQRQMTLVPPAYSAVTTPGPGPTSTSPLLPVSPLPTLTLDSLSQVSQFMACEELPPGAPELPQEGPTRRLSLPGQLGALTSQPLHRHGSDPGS
# Method in brief: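 Fluorescence at 540 nm emission (480 nm excitation) was recorded kinetically for 2 min at 1-second intervals once the thallium-containing stimulus reached cells previously loaded with FluxOR II dye.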
# [16] = target: Cytochrome P450 3A4 (Homo sapiens) (UniProt P08684); experiment: Cytochrome P450 Family 3 Subfamily A Member 4 (CYP3A4) small molecule antagonists: luciferase reporter qHTS assay (AID 1671201); also: nearly all actives have a fitted effect of over 50% in size; also: potency is read from the fitted curve at half-maximal effect
# Sequence of Cytochrome P450 3A4 (Homo sapiens) (P08684 whole entry, looked up): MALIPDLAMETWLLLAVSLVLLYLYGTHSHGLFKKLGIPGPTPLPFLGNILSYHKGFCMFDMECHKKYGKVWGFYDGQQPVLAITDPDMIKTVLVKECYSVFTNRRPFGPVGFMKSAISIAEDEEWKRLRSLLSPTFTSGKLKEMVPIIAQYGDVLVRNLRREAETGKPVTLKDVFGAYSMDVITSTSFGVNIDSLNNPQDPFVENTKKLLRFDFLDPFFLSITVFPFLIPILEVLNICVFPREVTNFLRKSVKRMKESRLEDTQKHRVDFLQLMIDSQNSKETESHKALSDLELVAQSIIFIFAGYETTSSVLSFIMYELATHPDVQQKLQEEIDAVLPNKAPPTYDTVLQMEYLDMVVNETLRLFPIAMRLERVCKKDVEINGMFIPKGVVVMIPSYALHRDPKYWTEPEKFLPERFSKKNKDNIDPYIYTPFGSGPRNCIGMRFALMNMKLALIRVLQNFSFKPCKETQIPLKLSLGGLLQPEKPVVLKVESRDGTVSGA
# Method in brief: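 qHTS, 1536-well. CYP3A4 + proluciferin substrate, cpd 10 min RT → NADPH regen 1 h RT → detection reagent 20 min → luminescence (RLU). Ketoconazole positive control.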
# [17] = Caspase-3/7 induction in HepG2 cells by small molecules, qHTS assay (AID 1346978); also: nearly all actives have a fitted effect of over 15% in size
# Method in brief: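 Wild-type HepG2 cells, 2,000/well, settled 5 hr at 37 C and 5% CO2, then compound-treated for 17 hr; caspase-3/7 activity read by luminescent Caspase-Glo 3/7 after 30 min at room temperature.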
# [18] = target: Nuclear receptor subfamily 1 group I member 2 (Homo sapiens) (UniProt O75469); experiment: CYP3A4 induction through human pregnane X receptor (PXR) by small molecules, qHTS assay (AID 1346984); also: nearly all actives have a fitted effect of over 40% in size
# Method in brief: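 DPX-2 cells (HepG2 co-transfected with PXR and CYP3A4 promoter-luciferase) treated with compounds 24 h at 37C; luciferin-IPA CYP3A4 substrate 3uM final added for 3 h, then One-Glo; luminescence read. qHTS format.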
# [19] = target: Nuclear receptor subfamily 1 group I member 2 (Homo sapiens) (UniProt O75469); experiment: Human pregnane X receptor (PXR) activation by small molecules, qHTS assay (AID 1346985); also: nearly all actives have a fitted effect of over 40% in size
# Method in brief: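 DPX-2 cells (HepG2 co-transfected with a PXR response element and a CYP3A4-promoter luciferase construct) were seeded at 2,000 per well, rested 5 hr at 37C, then exposed to DMSO-dissolved compounds for 24 hr. Activation was read as luciferase luminescence.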
Compound,outcome [1],outcome [2],outcome [3],outcome [4],outcome [5],outcome [6],Potency [7],outcome [8],outcome [9],Potency [10],Potency [11],Potency [12],Potency [13],Potency [14],Potency [15],Potency [16],outcome [17],Potency [18],Potency [19]
C=CCOC(=O)CCCCCC,inactive,inactive,inactive,inactive,inactive,inactive,inactive,inactive,inactive,inactive,inactive,inactive,inactive,inactive,inactive,inactive,–,–,–
COC(=O)c1cccc(Cl)c1,inactive,inactive,inactive,inactive,–,inactive,inactive,inactive,inactive,inactive,–,–,inactive,–,inactive,inactive,inactive,–,–
CCCSSCCC,inactive,inactive,inactive,inactive,inactive,inactive,inactive,inactive,inactive,inactive,inactive,inactive,inactive,–,–,inactive,–,–,–
C[C@]12CCC(=O)C=C1CC[C@H]1[C@@H]3CC[C@](O)(C(=O)CO)[C@@]3(C)C[C@H](O)[C@@]12F,inactive,inactive,inactive,inactive,–,inactive,inactive,inactive,inactive,inactive,inactive,inactive,–,inactive,inactive,–,inactive,inactive,inactive
CCC(C(=O)OCCN1CCOC(c2ccccc2)C1C)c1ccccc1 (configuration not stated),inactive,inactive,inactive,inactive,–,inactive,inactive,inactive,–,33.5 µM (active),5.49 µM (active),1.38 µM (active),4.9 µM (active),inactive,inactive,–,inactive,–,–
O=C(CCCl)NCCc1ccccc1,inactive,inactive,inactive,–,inactive,inactive,inactive,inactive,inactive,inactive,–,inactive,inactive,inactive,inactive,inactive,inactive,–,–
CC(=O)O[C@@H]1CC2CCC1(C)C2(C)C (some centres not stated),inactive,inactive,inactive,–,inactive,inactive,inactive,inactive,inactive,–,inactive,inactive,inactive,inactive,inactive,inactive,inactive,inactive,inactive
C[C@@H](O)C(=O)O,inactive,inactive,inactive,–,inactive,inactive,inactive,inactive,–,inactive,inactive,–,inactive,inactive,inactive,–,inactive,–,–
COS(=O)(=O)O,inactive,inactive,inactive,–,–,inactive,inactive,inactive,inactive,inactive,inactive,inactive,inactive,–,inactive,inactive,inactive,–,–
C=CC(=O)CCCCC,inactive,inactive,inactive,–,–,inactive,inactive,inactive,inactive,inactive,inactive,inactive,inactive,inactive,inactive,inactive,inactive,–,–
c1ccc(B(c2ccccc2)c2ccccc2)cc1,inactive,inactive,inactive,–,inactive,inactive,inactive,inactive,–,30.6 µM (active),31.7 µM (active),17.8 µM (active),31.7 µM (active),22.4 µM (active),inactive,35.5 µM (active),inactive,–,–
N#Cc1cscn1,inactive,inactive,inactive,–,inactive,inactive,inactive,inactive,inactive,inactive,inactive,inactive,inactive,inactive,inactive,inactive,inactive,–,–
CC1=NN(c2ccc(S(=O)(=O)O)cc2)C(=O)C1,inactive,inactive,inactive,–,inactive,inactive,inactive,inactive,inactive,inactive,inactive,79.6 µM (active),inactive,inactive,–,inactive,–,–,–
OC1OCCOC1O (configuration not stated),inactive,inactive,inactive,–,inactive,inactive,inactive,inactive,inactive,inactive,inactive,–,inactive,35.6 µM (active),inactive,inactive,inactive,–,–
